IMPase Li inh: membrane-permeable IMPase blocker, potentiated with lithium; CHO-M1 cells, IP1 TR-FRET (IP-One), carbachol + lithium; Potency, µM (top dose mostly 59.4 µM), for the others: at the highest dose activity, negative = IMPase inhibition, hits mostly inhibitors; 210,000 tested, 0.35% active; AID 1457;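 note: IP1 builds up when IMPase is blocked and the TR-FRET signal falls; potency is the fitted concentration of half-maximal effect; plate controls were basal vehicle for no effect and high inhibitor control for full effect; nearly all actives have a fitted effect of over 50% in size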
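Concentration–response in CHO-M1 cells, lithium-potentiated; 30 min at 37C. IP1 detected by competitive TR-FRET after 10 min lysis at RT. Hill-fitted AC50.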
ALDH1A1 inh: inhibitors of human aldehyde dehydrogenase 1A1. AID 1030. 220,000 tested, 7.3% active. Purified ALDH1A1, NADH fluorescence, propionaldehyde substrate. P00352. Potency, µM (doses to about 75.3 µM), inactives show top-dose activity, negative = inhibition, usual class: inhibitors; active = well fitted inhibition curve with a large enough effect, not every such curve was filed as active; inconclusive = small, poorly fitted or top-dose-only effect, or another doubt; inactive = no such curve, though single readings can be large or run the other way;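 note: potency is the fitted concentration of half-maximal effect; plate controls were no enzyme wells and a reference inhibitor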
HPGD inh: HPGD (human) dehydrogenase inhibition | P15428 | 150,000 tested, 4.3% active | Potency, µM, inactives show at the highest dose activity change, negative = inhibition, actives largely listed as inhibitors | AID 894 | purified HPGD, NADH fluorescence kinetic, PGE2 substrate; active = well fitted inhibition curve with a large enough effect, not every such curve was filed as active; inconclusive = small, poorly fitted or top-dose-only effect, or another doubt; inactive = no such curve, though single readings can be large or run the other way; note: potency is the fitted concentration of half-maximal effect
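20 nM HPGD preincubated 15 min at room temperature with compound in 50 mM Tris-HCl pH 8, 0.01% Tween 20. Started with 1 mM NAD+ and 30 uM prostaglandin E2; NADH fluorescence (360/450 nm) read 5 times over 30-s intervals, last minus first.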
IMPase inh: IMPase inhibition in cells | inhibition (IP1 accumulation), % at 46.1 µM | AID 901 | 120,000 tested, under 10 active | CHO-M1 cells, IP1 accumulation, HTRF TR-FRET ratio; active = well fitted curve in the direction sought with a large enough effect in the signal ratio, not every such curve was filed as active; inconclusive = small, poorly fitted or top-dose-only effect, or a change in a side signal; inactive = no such curve, though single readings can be large or run the other way; the % refers to the signal ratio;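 note: cells stimulated with carbachol in lithium chloride buffer; plate controls were DMSO basal wells for no effect and reference inhibitor wells for full effect; higher means more IMPase inhibition seen as more IP1 and lower FRET ratio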
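The IP-One HTRF competitive assay in carbachol-stimulated CHO-M1 cells quantifies cellular IP1. Compounds spanned up to 46 uM final, and activity is expressed as AC50 from concentration-response fits of the ratio and donor data.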
ALOX12 inhib: blocks human 12-lipoxygenase activity; P18054; purified 12-hLO, xylenol orange hydroperoxide absorbance; Potency, µM (top dose mostly 57.1 µM), for the others: at the highest dose activity change, negative = inhibition, actives largely listed as inhibitors; 150,000 tested, 0.12% active; note: potency is the fitted concentration of half-maximal effect; nearly all actives have a fitted effect of over 55% in size
Target sequence (P18054 whole entry, looked up): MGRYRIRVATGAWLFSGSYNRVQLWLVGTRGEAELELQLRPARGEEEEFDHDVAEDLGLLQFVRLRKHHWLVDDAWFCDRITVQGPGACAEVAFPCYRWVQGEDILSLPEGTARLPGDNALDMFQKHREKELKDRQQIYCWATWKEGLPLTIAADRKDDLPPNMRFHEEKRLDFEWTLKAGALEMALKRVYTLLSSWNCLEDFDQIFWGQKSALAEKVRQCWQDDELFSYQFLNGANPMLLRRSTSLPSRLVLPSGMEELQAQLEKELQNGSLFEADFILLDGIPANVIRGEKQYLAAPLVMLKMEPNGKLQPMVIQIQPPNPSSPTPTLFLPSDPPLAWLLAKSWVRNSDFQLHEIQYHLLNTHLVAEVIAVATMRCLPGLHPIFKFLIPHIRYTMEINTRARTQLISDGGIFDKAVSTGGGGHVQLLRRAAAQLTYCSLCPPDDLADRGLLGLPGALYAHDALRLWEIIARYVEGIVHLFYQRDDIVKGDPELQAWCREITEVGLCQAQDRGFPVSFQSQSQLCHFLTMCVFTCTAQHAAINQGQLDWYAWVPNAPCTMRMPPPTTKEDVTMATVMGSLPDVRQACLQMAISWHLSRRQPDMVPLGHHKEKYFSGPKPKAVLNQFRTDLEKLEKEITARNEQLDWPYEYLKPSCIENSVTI
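Hydroperoxide output read as Fe(III)-xylenol orange absorbance, 573-to-405 nm ratio, after 30 min reaction with 40 uM arachidonic acid. Enzyme: 150 nM purified human 12hLO, 15 min compound preincubation; 25 mM Hepes pH 7.0, room temperature.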
NPSR antag: blocks cAMP signaling of the human neuropeptide S receptor; Q6W5P4; CHO-NPSR cells, cAMP TR-FRET, antagonist mode; Potency, µM (series often up to 38.3 µM), for the others: top-dose activity change, negative = inhibition, actives largely listed as inhibitors; 220,000 tested, 1% active; AID 1461; note: potency is the fitted concentration of half-maximal effect; nearly all actives have a fitted effect of over 50% in size
The depositor's hits bear a star; [ ] = dose if it differs, or a comment. This is a sample that favours compounds with a hit; in the whole collection about 8.9% have one here. Unless noted, calls come from the whole dose curve; as a rule, active = well fitted curve in the direction sought with a large enough effect; inconclusive = small, poorly fitted or top-dose-only effect, or another doubt; inactive = no such curve, though single readings can be large; an effect the other way counts as inactive or inconclusive. Unless noted, % is set by controls: 0 for no effect and ±100 for the full control effect.

`O=C(NC1CCS(=O)(=O)C1)/C(=C/c1ccco1)NC(=O)c1ccccc1` (stereo not drawn) gave IMPase Li inh 4%, ALDH1A1 inh -2% and NPSR antag 1%.
Screening COC(=O)c1c(C(=O)NCc2ccccc2)ncn1CC(O)COc1ccccc1 (stereo not drawn) returned IMPase Li inh -15%[38.3 µM], ALDH1A1 inh 7.9µM*, HPGD inh -9%, IMPase inh -1, ALOX12 inhib -1% and NPSR antag -9%[46.1 µM].
CN(Cc1nc(Cc2ccccc2F)no1)[C@@H]1CS(=O)(=O)C[C@H]1O was read as IMPase Li inh 0%, ALDH1A1 inh -7% and NPSR antag 3%.
CCN(CC)S(=O)(=O)c1ccc2c(c1)c(C(=O)O)cn2C was read as IMPase Li inh 29%[38.3 µM], ALDH1A1 inh -1%, HPGD inh -12%, IMPase inh -3, ALOX12 inhib -3% and NPSR antag 3%[46.1 µM].
For Cc1cccc(-n2c(=S)[nH]c3c(oc4ccccc43)c2=O)c1 the results were IMPase Li inh 8.9µM*, ALDH1A1 inh inconclusive, HPGD inh -11%, ALOX12 inhib -1% and NPSR antag -37%.
Cc1ccc2c(c1)C(=O)C(=O)N2CC(=O)OC(C)C was read as IMPase Li inh -5%[38.3 µM], ALDH1A1 inh 0.079µM*, HPGD inh 1%, IMPase inh -13, ALOX12 inhib -3% and NPSR antag 1%[46.1 µM].
Cc1ccc2cccc(SCC(=O)NCC#N)c2n1 was read as IMPase Li inh -9%, ALDH1A1 inh inconclusive, HPGD inh inconclusive, ALOX12 inhib -6% and NPSR antag -11%.
Screening Cc1ccc2c(c1)-c1c(ssc1=S)C(C)(C)N2C(=O)c1ccco1 returned IMPase Li inh 15%, ALDH1A1 inh 10µM*, HPGD inh 8.9µM*, IMPase inh -2, ALOX12 inhib 1% and NPSR antag inconclusive.
`CC1CCCCC1NC(=O)CN(C)S(=O)(=O)c1cccc2cccnc12` (stereo not drawn) gave NPSR antag 3%.
For COc1ccc(Nc2nc(CN3CCOCC3)nc3sc4c(c23)CCC(C)C4)cc1OC (stereo not drawn) the results were IMPase Li inh 0%, ALDH1A1 inh 10%, HPGD inh -4%, ALOX12 inhib 1% and NPSR antag -6%.
For COC(=O)c1ccccc1NC(=O)/C=C/c1ccco1 the results were IMPase Li inh -3%, ALDH1A1 inh 25µM*, HPGD inh -24%, IMPase inh 3, ALOX12 inhib -4% and NPSR antag 1%.
Screening N#Cc1nc(COc2ccccc2)oc1N1CCCCC1 returned IMPase Li inh 16%[38.3 µM], ALDH1A1 inh 13µM*, HPGD inh inconclusive, IMPase inh 6, ALOX12 inhib -7% and NPSR antag inconclusive.
`O=C(/C=C/c1cccc(F)c1)Nc1ccc(S(=O)(=O)Nc2ncccn2)cc1` gave ALDH1A1 inh -5% and NPSR antag 17%.
Screening CCn1c(=O)c2cc(C(=O)NCc3cccs3)sc2c2ccccc21 returned IMPase Li inh 23%, ALDH1A1 inh inconclusive and NPSR antag 39%.
`CC(=O)Nc1ccc(NC(=O)CCNS(=O)(=O)c2cccc3nsnc23)cc1` gave IMPase Li inh 0%, ALDH1A1 inh 13µM* and NPSR antag 10%.
Screening Cc1n[nH]c(=S)n1/N=C/c1ccc(OCc2ccc(Cl)cc2Cl)cc1 returned IMPase Li inh 13%, ALDH1A1 inh -12%, HPGD inh inconclusive, ALOX12 inhib -5% and NPSR antag -12%.
